The results in this text go back to PubChem BioAssay (Tox21).

Inconclusive results are not listed. A number with no mark means an inactive call. The source made the active and inactive calls. Calls follow the shape of the dose curve; as a rule, active = well fitted cell-killing curve with a large enough effect in the repeat runs; inconclusive = weak or mixed curves, or effect the other way; inactive = flat fitted curve, though single readings scatter.
% is scaled to controls: 0 for no effect and ±100 for the full control effect; potency is read from the fitted curve at half-maximal effect.

A short description of this assay: Human pregnane X receptor (PXR) small molecule agonists, qHTS cell viability counter screen (AID 1346977). Also: nearly all actives have a fitted effect of over 50% in size. The following applies: PXR-Luc HepG2 viability, CellTiter-Fluor, 24 h; series mostly up to 92.4 µM; activity change, negative = cytotoxicity: at the top concentration. An excerpt:
U.S. Tox21 Program National Center for Advancing Translational Sciences [NCATS] NIH Chemical Genomics Center [NCGC] U.S. Environmental Protection Agency [EPA] National Institutes of Environmental Health Sciences [NIEHS] National Toxicology Program [NTP] U.S. Food and Drug Administration [FDA] Tox21 Assay Overview: The human pregnane X receptor (hPXR) regulates the expression of several drug metabolizing enzymes and induction of these proteins is a major mechanism for developing drug resistance in cancer. One such key enzyme catalyzing the drug metabolism is cytochrome P450 3A4 (CYP3A4). Changes in CYP3A4 expression affect drug metabolism, thereby reducing the therapeutic efficacy and altering toxicological response to a drug and which finally causes adverse drug interaction. To screen Tox21 libraries for compounds that activate hPXR-mediated CYP3A4 gene expression, PXR-Luc HepG2 cells were used. Also cytotoxicity of the compounds was tested in parallel by measuring the cell viability using CellTiter-Fluor assay system in the same wells.
Tox21 Assay Protocol Summary: PXR-Luc HepG2 cells were dispensed at 2,000 per well in 5uL of assay medium containing 5% charcoal-stripped FBS into white solid bottom 1536-well plates (Corning Life Sciences, Corning, NY) using a Multidrop Combi (Thermo Scientific, Waltham, MA) dispenser. The assay plates were incubated at 37 C and 5% CO2 for 5hr, and then 23nL of compounds dissolved in DMSO and positive control were transferred using a Pintool station (Wako, San Diego, CA). The assay plates were incubated at 37C and 5% CO2 for 24hr. For cytotoxicity read, after 23hr incubation at 37C, 1uL CellTiter-Fluor reagent (Promega Corporation, Madison, WI) was added to each well of the assay plates using Flying Reagent Dispenser (FRD, Aurora Discovery, San Diego, CA). After 1hr incubation at 37C and 5% CO2, the fluorescence signal was quantified using a ViewLux plate reader (PerkinElmer, Shelton, CT).
Background: In qHTS, concentration-response curves come from the screen itself.
Take `CN(C/C=C/C#CC(C)(C)C)Cc1cccc2ccccc12`: the “activity change, negative = cytotoxicity” value was 17.5% [at 42.5 µM].
Turning to `Clc1ccccc1C(c1ccccc1)(c1ccccc1)n1ccnc1`, the Potency is 17.2 µM (active).
For `CCCC/C=C/CCCCO`, the “activity change, negative = cytotoxicity” value is -2.68%.
Still for that read-out and setting: in the case of `O=Cc1cc(O)ccc1Br` it was 5.9%.
Take `O=C(Nc1cccc([N+](=O)[O-])c1)c1cc2ccccc2cc1O`: the Potency is 3.86 µM (active).
Take `CCN(Cc1cccnc1)C(=O)c1cccc(Cl)c1[C@]1(C)C(=O)N(Cc2ccc(OC)cc2OC)c2ccc(Cl)cc21`: the Potency was 25.5 µM (active).
Consider `CCC(Cl)C(Cl)C(Cl)CC(Cl)C(Cl)C(C)Cl` (stereo not given), for which the “activity change, negative = cytotoxicity” value is 1.9%.
Consider `OC1(c2ccc(Cl)c(C(F)(F)F)c2)CCN(CCCC(c2ccc(F)cc2)c2ccc(F)cc2)CC1`, for which the Potency is 10.6 µM (active).
With `CN(C)[C@@H]1C(=O)C(C(N)=O)=C(O)[C@@]2(O)C(=O)C3=C(O)c4c(O)cccc4C[C@H]3C[C@@H]12`, the “activity change, negative = cytotoxicity” value was 7.93% [at 42.5 µM].
As for `O=[N+]([O-])c1ccccc1Nc1ccccc1`, the “activity change, negative = cytotoxicity” value is -4.21%.
`CC[C@@]1(O)C(=O)OCc2c1cc1n(c2=O)Cc2c-1nc1ccccc1c2/C=N/OC(C)(C)C`: the Potency was 0.237 µM (active).
Take `CC(=O)N1CCN(c2ccc(OC[C@H]3CO[C@](Cn4ccnc4)(c4ccc(Cl)cc4Cl)O3)cc2)CC1`: the Potency is 27.3 µM (active).
On to `CC(C)(C)c1ccc(C(=O)CCCN2CCC(OC(c3ccccc3)c3ccccc3)CC2)cc1`, for which the Potency was 21.1 µM (active).
As to `Clc1ccc2cc3ccccc3cc2c1`, the “activity change, negative = cytotoxicity” value was 4.4%.
`CCN(C(=O)N(CC)c1ccccc1)c1ccccc1`: the “activity change, negative = cytotoxicity” value was -1.3%.
For the molecule `CCCCCCCC[N+](CCCCCCCC)(CCCCCCCC)CCCCCCCC`, the Potency was 5.44 µM (active).
Turning to `CCCC(C)c1ccccc1O` (stereo not given), the “activity change, negative = cytotoxicity” value was -1.08%.
In the case of `Cc1[nH]nc2c1N=C(c1ccccc1Cl)c1cc([N+](=O)[O-])ccc1N2`, the Potency was 13.7 µM (active).
On the same count and under the same terms, the result for `CCOC(=O)O[C@H](C)OC(=O)c1ccc2c(c1)cc(C(=O)NC1CCN(C(C)C)CC1)n2Cc1cc(-c2ccc(Cl)s2)on1` reads 45.4 µM (active); that for `Cc1cc(O)c2ccccc2c1O`, 16.8 µM (active).
Consider `CC(C)(C)C(=O)OCOC(=O)[C@@H]1N2C(=O)[C@@H](NC(=O)[C@H](N)c3ccccc3)[C@H]2SC1(C)C`, for which the “activity change, negative = cytotoxicity” value was -0.374% [at 42.5 µM].
Regarding `CCCCCOc1ccccc1/C(=C\SC)n1ccnc1`, the Potency was 23.7 µM (active).
Turning to `O=C(OCC(COC(=O)c1ccccc1)(COC(=O)c1ccccc1)COC(=O)c1ccccc1)c1ccccc1`, the “activity change, negative = cytotoxicity” value is 11.2%.
For the molecule `N#CSc1ccc(N)c([N+](=O)[O-])c1`, the Potency is 30.8 µM (active).
Consider `CC(C)(C)C1CCC(CC2=C(O)c3ccccc3C(=O)C2=O)CC1` (stereo not given), for which the Potency was 10.6 µM (active).
In the case of `CCN1/C(=C/C=C/c2sc3ccccc3[n+]2CC)Sc2ccccc21`, the Potency is 5.17 µM (active).
Turning to `CCC(C)Nc1ccc(NC(C)CC)cc1` (stereo not given), the Potency is 12.4 µM (active).
Take `COc1cc(-c2ccc(N=C=O)c(OC)c2)ccc1N=C=O`: the “activity change, negative = cytotoxicity” value is 0.838% [at 42.5 µM].
For the molecule `CCCCCOC(=O)CCCC`, the “activity change, negative = cytotoxicity” value is 6.6%.
Consider `O=C(Nc1cccc(C(F)(F)F)c1)c1cc(Br)cc(Br)c1O`, for which the Potency was 2.73 µM (active).
Still for that read-out and setting: the result for `CCN(CC)CCNC(=O)c1c(C)[nH]c(/C=C2\C(=O)Nc3ccc(F)cc32)c1C` reads 11.9 µM (active).
As for `CSc1cnc(C)cn1`, the “activity change, negative = cytotoxicity” value was -1.75% [at 240 µM].
On to `[Cl][Bi]([Cl])([c]1ccccc1)([c]1ccccc1)[c]1ccccc1`, for which the Potency is 3.83 µM (active).
Consider `NNC(=O)c1cccc(C(=O)NN)c1`, for which the “activity change, negative = cytotoxicity” value was 8.98%.
For the molecule `CCCCCCCCCCCCCCCCCC[N+](C)(C)Cc1ccccc1`, the Potency was 11 µM (active).
Regarding `CN1CCN(CCC(=O)N2c3ccccc3Sc3ccc(C(F)(F)F)cc32)CC1`, the Potency was 26.6 µM (active).
Consider `Cc1c(C)c2c(c(C)c1OC(=O)CCC(=O)O)CC[C@@](C)(CCC[C@H](C)CCC[C@H](C)CCCC(C)C)O2`, for which the “activity change, negative = cytotoxicity” value was -0.0525%.
On to `Cc1ccc(O)c2ncccc12`, for which the Potency was 5.96 µM (active).
As for `Oc1cccc2cc3cccc(O)c3c(O)c12`, the “activity change, negative = cytotoxicity” value was -22%.
Turning to `CCCCCCCC/C=C\CCCCCCCCOCCO`, the Potency was 15.9 µM (active).
